Most compounds without a hit are left out; they make up all but 28% or so of the library.
CYP2C19 inhib: human CYP2C19 inhibition. P33261. CYP2C19 Supersomes, luciferin-H EGE luminescence, 30 min. inhibition, % at 5 µM. 96,000 compounds, 21% hits. AID 778;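 active = CYP2C19 inhibition above a set limit at 5 µM in the primary screen, cut at about 50% in these data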;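 note: plate controls were negative control wells for no effect and 2.5 mM tranylcypromine positive control for full effect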
CYP2C9 act: increases human cytochrome P450 2C9 activity | recombinant CYP2C9, luciferin-H conversion, luminescence; stronger effect = higher value; factor 1 = untreated enzyme, 0 = blocked | AID 1024 | P11712 | activation factor at 5 µM | 96,000 compounds, 1.4% hits;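 active = activation factor of 2 or more for CYP2C9 at a 5 µM dose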;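 note: 0 = sulfaphenazole-blocked wells and 1 = vehicle-only wells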
Mac1 fbg enh: enhancers of human CD11b/CD18 binding to fibrinogen; AID 1499; 93,000 compounds, 0.07% hits; activation, % at 10 µM; P05107+P11215; K562 CD11b/CD18 adhesion to fibrinogen, ATPlite luminescence;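 active = 10 µM primary screen giving 50% or more activity, confirmed by 40% or more on retest at that dose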
CYP2C9 inh: blocks human cytochrome P450 2C9; P11712; CYP2C9 Supersomes, luciferin-H conversion, luminescence; AID 777; inhibition, % at 5 µM; 96,000 compounds, 20% hits;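 active = blocking of liver enzyme CYP2C9 beyond about 50% at 5 µM, limit read from the data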
Mac1 fbg inh: CD11b/CD18-fibrinogen binding inhibition; 93,000 compounds, 0.54% hits; AID 1497; inhibition, % at 10 µM; P05107+P11215; K562 CD11b/CD18 adhesion to fibrinogen, ATPlite luminescence; Mn2+ added to activate the integrin;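 active = primary inhibition of 50% or more at 10 µM, then 40% or more on retest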
CYP2C19 act: cytochrome P450 2C19 (human) activation | P33261 | recombinant CYP2C19, luciferin-H EGE luminescence; stronger effect = higher value; 0 = fully inhibited enzyme, 1 = untreated enzyme | activation factor at 5 µM | 96,000 tested, under 10 active | AID 1025;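 active = activation factor of at least 2 at 5 µM in the primary screen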;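 note: 0 = wells with 2.5 mM tranylcypromine and 1 = vehicle-only wells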
Active calls of the source: *; nt = no result shown.

SMILES	CYP2C19 inhib	CYP2C9 act	Mac1 fbg enh	CYP2C9 inh	Mac1 fbg inh	CYP2C19 act
CN1C(=O)N(C)C(=O)C(CCc2ccccn2)(CCc2ccccn2)C1=O	4	1.2	3	-20	3	1
CC(NCc1cccc(Cl)c1Cl)C(O)c1ccccc1 (centres undefined)	nt	nt	-4	nt	-3	nt
COc1cccc(NC(=O)CN2CC(c3ccccc3)CC2=O)c1 (centres undefined)	61*	1	-3	0	0	0.4
O=c1cccc2n1CC1CC2CN(c2ncnc3c2cnn3-c2ccccc2)C1 (centres undefined)	15	0.6	-5	41	-10	0.8
CCC1(CCc2ccncc2)C(=O)NC(=O)NC1=O	4	0.6	1	42	3	1
Cc1cc(OC(=O)CCNC(=O)OC(C)(C)C)c2c3c(c(=O)oc2c1)CCC3	29	0.7	-3	29	-1	0.7
Cc1cc(OCc2ccc([N+](=O)[O-])cc2)c2c3c(c(=O)oc2c1)CCCC3	60*	0.2	1	79*	-9	0.4
CC(c1ccccc1)n1cncc1C(=O)N1CCCC1=O (centres undefined)	48	0.6	-6	37	-8	0.5
Cc1ccc2cccc(OC(=O)N(C)c3ccccc3)c2n1	90*	0.7	1	28	-6	0.1
Cc1cc(OCc2nn[nH]n2)c2c3c(c(=O)oc2c1)CCCC3	-17	0.3	-1	72*	0	1.2
O=C(O)Cn1cc(C(=O)c2ccccc2)c2ccccc21	-8	1	-1	-2	-17	1.1
CC(C)C12CN3CCN(CC(C3)/C1=N\O)C2	18	0.6	0	40	-1	0.8
O=C(C(Cc1ccccc1)NS(=O)(=O)c1ccc(F)cc1)N1CCC2(CC1)OCCO2 (centres undefined)	80*	0.6	-1	37	-8	0.2
O=C(c1ccco1)c1cn(Cc2ccccc2)c2ccccc12	93*	0.1	-6	93*	-6	0.1
CCC(=NCc1ccc2c(c1)OCO2)c1c(O)n(C2CCCCC2)c(=O)[nH]c1=O	99*	0	0	100*	26	0
Cc1cccc(-n2c(O)c(C=NCc3cccnc3)c(=O)[nH]c2=O)c1C	3	1	2	0	39	1
CCC1(CC)C(=O)NC(=Nc2cccc(C(F)(F)F)c2)NC1=O	-15	1.1	-1	-10	6	1.1
COc1cc(/C=N/NC(=O)Cn2c([N+](=O)[O-])cnc2C)ccc1OC(=O)N(C)C	-4	1.1	-2	-14	-12	1
O=C1NC(=O)C(CCc2ccncc2)(Cc2ccc3c(c2)OCO3)C(=O)N1CCc1ccccc1 (centres undefined)	99*	0.1	-4	90*	8	0
